Here are results for six compounds from ChEMBL document CHEMBL1961873, “Compounds: GSK PKIS; Assays: Nanosyn kinase panel” (2012).

SMILES strings stand for the structures.

In assay [1] the target is Serine/threonine-protein kinase MRCK alpha (Homo sapiens) (UniProt Q5VT25). The settings on record: at 0.1 µM.
The target is the same in assay [2]. To be noted: at 1 µM.
The target in assay [3] is Serine/threonine-protein kinase MRCK beta (Homo sapiens) (UniProt Q9Y5S2). The settings on record: at 0.1 µM.
For assay [4] the target is unchanged. The settings on record: at 1 µM.
Assay [5] addresses Ribosomal protein S6 kinase alpha-5 (Homo sapiens) (UniProt O75582). To be noted: at 0.1 µM.
For assay [6] the target is unchanged. To be noted: at 1 µM.
Assay [7] deals with Ribosomal protein S6 kinase alpha-4 (Homo sapiens) (UniProt O75676). The settings on record: at 0.1 µM.
Assay [8] shares this target. The settings on record: at 1 µM.
Assay [9] has as its target Ribosomal protein S6 kinase beta-1 (Homo sapiens) (UniProt P23443). To be noted: at 0.1 µM.
Assay [10] shares this target. The settings on record: at 1 µM.
In assay [11] the target is T1, 3-phosphoinositide-dependent protein kinase 1 (Homo sapiens) (UniProt O15530).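 Further: values are mean inhibition of PDK1.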
T1 sequence (whole entry): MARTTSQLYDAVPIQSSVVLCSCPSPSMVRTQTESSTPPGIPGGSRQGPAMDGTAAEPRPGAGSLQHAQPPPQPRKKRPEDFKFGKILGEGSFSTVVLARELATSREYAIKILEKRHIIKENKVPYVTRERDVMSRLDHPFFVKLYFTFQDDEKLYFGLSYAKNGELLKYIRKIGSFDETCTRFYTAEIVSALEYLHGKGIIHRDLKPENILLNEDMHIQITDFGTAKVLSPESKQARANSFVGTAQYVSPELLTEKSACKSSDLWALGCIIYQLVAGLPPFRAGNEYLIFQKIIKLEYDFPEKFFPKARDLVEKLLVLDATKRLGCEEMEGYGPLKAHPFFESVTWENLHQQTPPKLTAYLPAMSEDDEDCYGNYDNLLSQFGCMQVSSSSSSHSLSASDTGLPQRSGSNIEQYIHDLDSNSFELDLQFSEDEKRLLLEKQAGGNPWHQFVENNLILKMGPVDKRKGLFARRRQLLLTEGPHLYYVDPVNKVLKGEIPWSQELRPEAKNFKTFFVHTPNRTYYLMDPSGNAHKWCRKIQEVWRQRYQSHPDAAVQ
The settings on record: at 0.1 µM.

The target in assay [12] is cAMP-dependent protein kinase catalytic subunit alpha (Homo sapiens) (UniProt P17612). The settings on record: at 0.1 µM.
Assay [13] has the same target. The settings on record: at 1 µM.
The target in assay [14] is Protein kinase C alpha type (Homo sapiens) (UniProt P17252). To be noted: at 0.1 µM.
The target is the same in assay [15]. To be noted: at 1 µM.
The target of assay [16] is Protein kinase C beta type (Homo sapiens) (UniProt P05771). The settings on record: at 0.1 µM.
The target is the same in assay [17]. The settings on record: at 1 µM.
In assay [18] the target is Protein kinase C eta type (Homo sapiens) (UniProt P24723). The settings on record: at 0.1 µM.
For assay [19] the target is unchanged. The settings on record: at 1 µM.
In assay [20] the target is Protein kinase C gamma type (Homo sapiens) (UniProt P05129). The settings on record: at 0.1 µM.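 Further: values are mean percent inhibition of PKC gamma.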

Ribosomal protein S6 kinase alpha-5 (Homo sapiens), sequence (O75582 whole entry, looked up): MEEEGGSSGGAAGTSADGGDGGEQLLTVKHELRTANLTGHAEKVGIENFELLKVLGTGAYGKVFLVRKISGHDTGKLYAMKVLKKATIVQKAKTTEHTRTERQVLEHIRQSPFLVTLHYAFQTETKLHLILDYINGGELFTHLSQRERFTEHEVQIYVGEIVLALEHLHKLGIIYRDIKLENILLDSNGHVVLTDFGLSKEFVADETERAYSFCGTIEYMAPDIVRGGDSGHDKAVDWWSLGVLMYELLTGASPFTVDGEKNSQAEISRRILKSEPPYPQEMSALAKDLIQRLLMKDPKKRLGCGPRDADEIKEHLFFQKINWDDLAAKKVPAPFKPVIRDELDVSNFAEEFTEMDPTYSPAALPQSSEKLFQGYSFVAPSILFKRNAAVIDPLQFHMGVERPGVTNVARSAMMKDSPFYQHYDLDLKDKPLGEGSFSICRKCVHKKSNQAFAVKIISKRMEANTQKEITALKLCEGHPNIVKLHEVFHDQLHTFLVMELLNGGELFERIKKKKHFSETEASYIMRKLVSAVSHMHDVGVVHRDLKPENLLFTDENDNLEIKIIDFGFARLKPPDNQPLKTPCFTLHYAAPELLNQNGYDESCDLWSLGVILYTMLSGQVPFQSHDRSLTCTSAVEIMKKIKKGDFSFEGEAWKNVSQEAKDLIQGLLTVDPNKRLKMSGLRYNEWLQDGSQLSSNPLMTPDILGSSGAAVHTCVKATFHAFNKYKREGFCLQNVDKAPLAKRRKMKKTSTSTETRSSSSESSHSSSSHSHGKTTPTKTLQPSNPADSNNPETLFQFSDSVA
Serine/threonine-protein kinase MRCK beta (Homo sapiens), sequence (Q9Y5S2 whole entry): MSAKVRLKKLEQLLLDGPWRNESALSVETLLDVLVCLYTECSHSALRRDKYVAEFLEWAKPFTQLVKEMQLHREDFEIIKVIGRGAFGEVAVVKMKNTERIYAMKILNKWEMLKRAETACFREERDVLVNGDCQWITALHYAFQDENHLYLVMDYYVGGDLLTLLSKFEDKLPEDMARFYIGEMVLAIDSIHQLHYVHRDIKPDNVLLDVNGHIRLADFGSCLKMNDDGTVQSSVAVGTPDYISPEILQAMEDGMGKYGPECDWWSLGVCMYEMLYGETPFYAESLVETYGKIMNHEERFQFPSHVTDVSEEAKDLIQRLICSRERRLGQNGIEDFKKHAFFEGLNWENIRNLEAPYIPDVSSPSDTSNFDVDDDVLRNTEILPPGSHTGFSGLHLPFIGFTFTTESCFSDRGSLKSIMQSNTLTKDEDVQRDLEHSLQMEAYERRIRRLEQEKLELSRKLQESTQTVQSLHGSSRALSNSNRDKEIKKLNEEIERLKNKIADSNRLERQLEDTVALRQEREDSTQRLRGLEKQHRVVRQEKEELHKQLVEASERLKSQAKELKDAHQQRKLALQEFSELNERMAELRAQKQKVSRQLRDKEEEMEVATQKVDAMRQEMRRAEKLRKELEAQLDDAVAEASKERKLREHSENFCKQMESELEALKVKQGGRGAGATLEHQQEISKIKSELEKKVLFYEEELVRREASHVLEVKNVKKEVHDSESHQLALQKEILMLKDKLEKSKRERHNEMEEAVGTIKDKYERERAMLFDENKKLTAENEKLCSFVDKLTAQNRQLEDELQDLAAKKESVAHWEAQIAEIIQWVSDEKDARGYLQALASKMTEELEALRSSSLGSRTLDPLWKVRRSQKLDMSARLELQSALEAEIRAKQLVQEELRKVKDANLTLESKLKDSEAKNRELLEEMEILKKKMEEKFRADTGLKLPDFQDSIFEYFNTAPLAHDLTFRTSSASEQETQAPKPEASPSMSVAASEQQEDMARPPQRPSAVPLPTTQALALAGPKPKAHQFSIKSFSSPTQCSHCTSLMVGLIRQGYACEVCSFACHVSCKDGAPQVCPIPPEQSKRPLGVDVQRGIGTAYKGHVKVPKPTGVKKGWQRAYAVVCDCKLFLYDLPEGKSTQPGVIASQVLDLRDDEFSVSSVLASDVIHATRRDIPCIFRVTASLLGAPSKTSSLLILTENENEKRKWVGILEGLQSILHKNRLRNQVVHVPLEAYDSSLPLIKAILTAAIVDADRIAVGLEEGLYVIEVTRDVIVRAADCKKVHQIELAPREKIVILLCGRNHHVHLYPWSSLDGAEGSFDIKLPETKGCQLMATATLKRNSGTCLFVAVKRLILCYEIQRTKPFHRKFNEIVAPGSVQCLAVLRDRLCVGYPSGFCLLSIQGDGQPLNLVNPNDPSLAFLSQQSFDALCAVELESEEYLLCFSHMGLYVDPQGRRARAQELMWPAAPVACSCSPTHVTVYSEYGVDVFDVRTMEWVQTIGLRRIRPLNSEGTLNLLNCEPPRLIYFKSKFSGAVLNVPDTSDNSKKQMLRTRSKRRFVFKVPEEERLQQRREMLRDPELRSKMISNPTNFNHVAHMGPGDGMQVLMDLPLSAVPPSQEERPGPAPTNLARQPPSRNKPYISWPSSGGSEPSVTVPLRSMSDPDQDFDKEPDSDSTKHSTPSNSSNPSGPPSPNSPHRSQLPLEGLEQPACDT
Protein kinase C beta type (Homo sapiens), sequence (P05771 2-671 limits assumed): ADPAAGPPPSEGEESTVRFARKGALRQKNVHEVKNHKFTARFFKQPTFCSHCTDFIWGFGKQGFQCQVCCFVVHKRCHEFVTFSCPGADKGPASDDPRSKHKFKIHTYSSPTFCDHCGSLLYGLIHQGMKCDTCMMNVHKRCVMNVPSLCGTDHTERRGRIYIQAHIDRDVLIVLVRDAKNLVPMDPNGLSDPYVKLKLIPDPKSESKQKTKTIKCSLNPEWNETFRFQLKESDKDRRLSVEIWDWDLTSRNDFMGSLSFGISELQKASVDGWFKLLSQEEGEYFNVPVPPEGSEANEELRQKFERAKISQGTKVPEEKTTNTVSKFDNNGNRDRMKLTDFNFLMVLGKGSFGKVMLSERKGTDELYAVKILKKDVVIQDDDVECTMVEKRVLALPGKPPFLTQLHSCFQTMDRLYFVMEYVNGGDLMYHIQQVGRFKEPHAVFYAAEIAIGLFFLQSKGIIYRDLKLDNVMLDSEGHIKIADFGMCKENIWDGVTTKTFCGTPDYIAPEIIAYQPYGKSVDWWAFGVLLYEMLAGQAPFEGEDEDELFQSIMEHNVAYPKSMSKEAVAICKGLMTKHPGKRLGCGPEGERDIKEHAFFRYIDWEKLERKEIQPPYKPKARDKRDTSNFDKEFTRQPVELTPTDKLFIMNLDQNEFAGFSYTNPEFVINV
Ribosomal protein S6 kinase beta-1 (Homo sapiens), sequence (P23443 whole entry, looked up): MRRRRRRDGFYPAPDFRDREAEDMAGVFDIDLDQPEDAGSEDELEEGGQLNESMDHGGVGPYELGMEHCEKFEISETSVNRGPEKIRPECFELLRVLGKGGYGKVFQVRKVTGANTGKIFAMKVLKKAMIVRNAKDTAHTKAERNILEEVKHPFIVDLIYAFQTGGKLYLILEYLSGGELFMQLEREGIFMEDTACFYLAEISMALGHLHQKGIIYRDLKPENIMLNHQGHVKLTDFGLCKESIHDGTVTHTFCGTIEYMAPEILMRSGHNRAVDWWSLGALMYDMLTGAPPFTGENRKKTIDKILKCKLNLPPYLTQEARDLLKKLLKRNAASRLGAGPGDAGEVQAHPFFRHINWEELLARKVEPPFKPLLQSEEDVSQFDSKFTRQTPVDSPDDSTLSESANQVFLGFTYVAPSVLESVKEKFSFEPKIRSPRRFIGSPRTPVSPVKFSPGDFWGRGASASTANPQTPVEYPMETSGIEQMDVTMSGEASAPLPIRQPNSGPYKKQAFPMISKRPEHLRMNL
Ribosomal protein S6 kinase alpha-4 (Homo sapiens), sequence (O75676 whole entry, looked up): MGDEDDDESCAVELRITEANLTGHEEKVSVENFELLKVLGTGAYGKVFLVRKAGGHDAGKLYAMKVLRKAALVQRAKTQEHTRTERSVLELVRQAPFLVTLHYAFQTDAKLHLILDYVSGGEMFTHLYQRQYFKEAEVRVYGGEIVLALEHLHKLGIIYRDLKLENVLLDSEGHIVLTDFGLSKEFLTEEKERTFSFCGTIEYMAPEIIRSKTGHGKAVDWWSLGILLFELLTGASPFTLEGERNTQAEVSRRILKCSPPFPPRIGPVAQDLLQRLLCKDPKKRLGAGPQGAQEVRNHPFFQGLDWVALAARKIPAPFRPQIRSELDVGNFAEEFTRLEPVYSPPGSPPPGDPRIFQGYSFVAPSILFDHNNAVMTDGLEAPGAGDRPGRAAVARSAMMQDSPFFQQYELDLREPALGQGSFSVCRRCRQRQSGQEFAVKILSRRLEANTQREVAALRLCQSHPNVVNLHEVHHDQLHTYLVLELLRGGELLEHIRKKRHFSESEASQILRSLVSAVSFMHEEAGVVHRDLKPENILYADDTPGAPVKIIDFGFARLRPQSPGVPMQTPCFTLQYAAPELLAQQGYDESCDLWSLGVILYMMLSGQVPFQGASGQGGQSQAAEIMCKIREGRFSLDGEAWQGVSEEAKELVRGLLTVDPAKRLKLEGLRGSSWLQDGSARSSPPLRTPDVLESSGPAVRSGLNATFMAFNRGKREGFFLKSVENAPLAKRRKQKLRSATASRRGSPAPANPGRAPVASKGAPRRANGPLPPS

Consider `COc1cccc(-n2ncc3c(N/N=C/c4ccc(F)cc4)ncnc32)c1`, for which the inhibition is -0.63% in assay [1]; 1.53% in [2]; -0.45% in [3]; 0.66% in [4]; 4.05% in assay [5]; 4.15% in assay [6]. Moreover, the inhibition in assay [7] was 2.78%; in assay [8] it was 4.13%; in assay [9] it was 1.73%; in [10], 3.51%; in assay [11] it was 0.01%; in assay [12], 1.66%. Also, the inhibition is 3.69% in assay [13]; 0.47% in assay [14]; 1.43% in assay [15]; 1.01% in [16]; 0.97% in [17]; 3.28% in assay [18]. Besides, the inhibition turned out to be 2.58% in assay [19] and 0.86% in [20].

Turning to `c1ccc(-c2nc3n(c2-c2ccc4c(c2)OCO4)CCC3)nc1`, the inhibition in assay [1] was 1.51%; in assay [2], -0.39%; in [3] it was 1.65%; in assay [4], 4.63%; in assay [5], 8.97%; in assay [6], 8.14%. In addition, the inhibition is 5.25% in assay [7]; 6.79% in [8]; 1.12% in assay [9]; 0.67% in [10]; 0.98% in assay [11]; 1.49% in [12]. Besides, the inhibition in assay [13] came out at 5.08%; in assay [14] it was 0.9%; in assay [15], 1.8%; in [16], 3.53%; in assay [17], 5.04%; in assay [18], 1.35%. Further, the figures for the inhibition in [19] and in [20] were 1.85% and 0%, respectively.

In the case of `Clc1ccc(-c2nn3ncccc3c2-c2ccnc(Nc3ccccc3)n2)cc1`, the inhibition in [1] is -0.06%; in assay [2] it was 0.52%; in assay [3] it was 0.76%; in assay [4], 1.28%; in assay [5], 0.64%; in assay [6] it was 2.07%. The inhibition in [7] is 1%; in [8], 2.91%; in assay [9] it was 0.57%; in assay [10], -0.24%; in [11] it was 0.53%; in [12], 1.67%. Moreover, the inhibition in assay [13] was 2.52%; in assay [14] it was 1.23%; in assay [15] it was -0.09%; in assay [16], 0.65%; in assay [17] it was 1.93%; in assay [18] it was -0.59%. Besides, the figures for the inhibition in [19] and in assay [20] were -0.77% and -1.17%, respectively.

Turning to `N#Cc1c(NC(=O)c2ccc(F)cc2)sc2c1CCCC2`, the inhibition in assay [1] was 0.16%; in assay [2], -0.05%; in assay [3], -0.27%; in assay [4], 1.57%; in assay [5], 1.16%; in assay [6], 2.08%. In addition, the inhibition in [7] is 0.1%; in [8], 2.25%; in assay [9], -0.29%; in [10], 0.86%; in [11], 0.85%; in assay [12], 1.5%. Also, the inhibition in assay [13] is 2.64%; in assay [14] it was 0.43%; in assay [15], -0.26%; in [16], -1.4%; in assay [17], 2.12%; in assay [18], 3.5%. For the same compound, the inhibition in assay [19] was 2.09%; in assay [20], 0.54%.

As for `COc1ccc(-c2nn3ncccc3c2-c2ccnc(Nc3ccc4c(c3)OCCO4)n2)cc1`, the inhibition was -0.27% in assay [1]; -2.49% in [2]; 0.2% in assay [3]; 0% in assay [4]; 0.41% in [5]; -0.38% in assay [6]. Moreover, the inhibition in assay [7] is 1.07%; in [8] it was -0.23%; in assay [9], 0.77%; in assay [10], -0.95%; in [11] it was -0.83%; in assay [12], 0.73%. Besides, the inhibition is 2.32% in [13]; -1.17% in assay [14]; 0.51% in assay [15]; -1.85% in assay [16]; 3.69% in [17]; 1.65% in [18]. The inhibition in [19] worked out at 2.32%; in assay [20], 0.61%.

Take `CC(=O)NCc1cccc(C#Cc2cncnc2Nc2ccc(OCc3cccc(F)c3)c(Cl)c2)c1`: the inhibition is 0.23% in [1]; -0.33% in assay [2]; 0.09% in [3]; 1.09% in assay [4]; -4.98% in [5]; -3.7% in assay [6]. The inhibition in assay [7] stood at 0.45%; in assay [8], 4%; in assay [9], 0.26%; in [10], 0.74%; in [11] it was 0.04%; in assay [12], 0.53%. In addition, the inhibition in assay [13] was 0.58%; in [14], 0.2%; in assay [15], 1.17%; in assay [16], -0.24%; in assay [17], 3.27%; in assay [18] it was 1.39%. Also, the inhibition in assay [19] was 3.4%; in assay [20], -0.73%.
